The values that follow come from ChEMBL document CHEMBL1961873, “Compounds: GSK PKIS; Assays: Nanosyn kinase panel” (2012).

Assay [1] concerns the target Sphingosine kinase 1 (Homo sapiens) (UniProt Q9NYA1). Particulars: at 1 µM.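 Also: mean SPHK1 inhibition value reported from the GSK PKIS kinase panel screen.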
The target of assay [2] is T1, Sphingosine kinase 2 (Homo sapiens) (UniProt Q9NRA0).
T1 sequence (whole entry): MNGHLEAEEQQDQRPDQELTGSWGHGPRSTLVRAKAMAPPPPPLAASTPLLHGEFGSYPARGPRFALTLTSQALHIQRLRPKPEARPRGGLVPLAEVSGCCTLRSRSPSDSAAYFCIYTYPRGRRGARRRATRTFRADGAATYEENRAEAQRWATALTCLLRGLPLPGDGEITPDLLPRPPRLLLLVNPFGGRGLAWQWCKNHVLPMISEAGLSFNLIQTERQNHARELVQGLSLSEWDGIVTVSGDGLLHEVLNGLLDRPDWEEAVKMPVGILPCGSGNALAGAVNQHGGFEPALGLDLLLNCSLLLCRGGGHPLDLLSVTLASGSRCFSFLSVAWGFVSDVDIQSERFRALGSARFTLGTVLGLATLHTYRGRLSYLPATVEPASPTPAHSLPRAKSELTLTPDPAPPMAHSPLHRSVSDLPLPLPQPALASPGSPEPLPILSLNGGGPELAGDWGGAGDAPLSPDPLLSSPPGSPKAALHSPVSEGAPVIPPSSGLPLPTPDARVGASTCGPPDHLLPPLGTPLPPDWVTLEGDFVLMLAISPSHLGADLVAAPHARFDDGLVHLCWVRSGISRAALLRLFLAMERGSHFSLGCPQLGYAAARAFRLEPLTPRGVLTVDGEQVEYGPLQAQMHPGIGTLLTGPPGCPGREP
Particulars: at 0.1 µM.

Assay [3] has as its target T1, Sphingosine kinase 2 (Homo sapiens). Conditions: at 1 µM.
In assay [4] the target is Casein kinase II subunit alpha (Homo sapiens) (UniProt P68400). Conditions: at 0.1 µM.
Sequence of Casein kinase II subunit alpha (Homo sapiens) (P68400 whole entry, looked up): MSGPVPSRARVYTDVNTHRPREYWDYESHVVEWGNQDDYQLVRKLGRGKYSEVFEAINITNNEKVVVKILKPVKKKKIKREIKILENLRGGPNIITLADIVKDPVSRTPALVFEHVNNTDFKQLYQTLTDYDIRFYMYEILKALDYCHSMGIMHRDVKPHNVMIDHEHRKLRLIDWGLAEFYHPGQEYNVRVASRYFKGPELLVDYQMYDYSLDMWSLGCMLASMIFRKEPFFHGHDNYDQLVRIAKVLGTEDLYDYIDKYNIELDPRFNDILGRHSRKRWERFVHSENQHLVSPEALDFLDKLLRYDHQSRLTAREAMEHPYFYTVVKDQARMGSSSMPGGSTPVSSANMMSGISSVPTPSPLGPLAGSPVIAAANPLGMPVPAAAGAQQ
The target is the same in assay [5]. Particulars: at 1 µM.
Assay [6] concerns the target T2, Inhibitor of nuclear factor kappa-B kinase subunit alpha (Homo sapiens) (UniProt O15111).
T2 sequence (whole entry): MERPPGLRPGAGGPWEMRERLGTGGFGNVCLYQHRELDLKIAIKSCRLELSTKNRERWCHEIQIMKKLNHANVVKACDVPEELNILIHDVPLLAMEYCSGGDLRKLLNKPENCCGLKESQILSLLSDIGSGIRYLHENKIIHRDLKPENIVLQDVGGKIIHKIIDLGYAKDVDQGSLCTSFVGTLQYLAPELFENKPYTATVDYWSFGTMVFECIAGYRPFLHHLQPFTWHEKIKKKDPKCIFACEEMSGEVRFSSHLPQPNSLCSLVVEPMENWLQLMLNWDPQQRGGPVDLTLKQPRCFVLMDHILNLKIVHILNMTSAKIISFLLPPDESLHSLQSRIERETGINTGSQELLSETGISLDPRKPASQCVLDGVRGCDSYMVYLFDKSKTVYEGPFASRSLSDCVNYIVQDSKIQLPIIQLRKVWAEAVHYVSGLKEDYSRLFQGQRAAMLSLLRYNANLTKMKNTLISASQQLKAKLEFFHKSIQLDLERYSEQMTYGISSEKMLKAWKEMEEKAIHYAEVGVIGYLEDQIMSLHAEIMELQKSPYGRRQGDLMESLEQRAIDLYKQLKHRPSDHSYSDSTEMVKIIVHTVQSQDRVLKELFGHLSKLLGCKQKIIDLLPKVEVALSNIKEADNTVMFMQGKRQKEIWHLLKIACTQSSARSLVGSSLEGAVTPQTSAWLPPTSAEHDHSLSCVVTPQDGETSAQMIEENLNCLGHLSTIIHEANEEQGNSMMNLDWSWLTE
Conditions: at 0.1 µM.

Assay [7] addresses T2, Inhibitor of nuclear factor kappa-B kinase subunit alpha (Homo sapiens). Particulars: at 1 µM.
Assay [8] addresses T3, Inhibitor of nuclear factor kappa-B kinase subunit beta (Homo sapiens) (UniProt O14920).
T3 sequence (whole entry): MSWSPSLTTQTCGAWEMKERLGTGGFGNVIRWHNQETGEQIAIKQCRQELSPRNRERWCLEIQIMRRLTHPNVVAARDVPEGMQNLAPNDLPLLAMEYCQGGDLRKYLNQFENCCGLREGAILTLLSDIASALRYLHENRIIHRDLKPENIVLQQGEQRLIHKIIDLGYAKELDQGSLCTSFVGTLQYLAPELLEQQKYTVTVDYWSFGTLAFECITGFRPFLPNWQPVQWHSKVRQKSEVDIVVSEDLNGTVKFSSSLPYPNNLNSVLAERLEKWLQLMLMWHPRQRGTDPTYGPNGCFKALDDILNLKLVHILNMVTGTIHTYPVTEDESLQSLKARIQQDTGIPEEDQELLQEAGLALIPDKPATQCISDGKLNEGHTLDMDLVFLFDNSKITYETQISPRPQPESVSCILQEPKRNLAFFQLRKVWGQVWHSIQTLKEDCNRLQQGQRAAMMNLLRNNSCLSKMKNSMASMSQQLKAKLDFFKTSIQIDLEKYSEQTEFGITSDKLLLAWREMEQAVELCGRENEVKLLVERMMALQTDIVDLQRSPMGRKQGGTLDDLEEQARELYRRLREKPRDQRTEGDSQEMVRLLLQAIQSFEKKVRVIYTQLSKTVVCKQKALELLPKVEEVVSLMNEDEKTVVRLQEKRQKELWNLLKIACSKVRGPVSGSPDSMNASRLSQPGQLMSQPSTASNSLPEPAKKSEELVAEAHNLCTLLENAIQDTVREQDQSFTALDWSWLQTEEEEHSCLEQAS
Particulars: at 0.1 µM.

For assay [9], the target named is T3, Inhibitor of nuclear factor kappa-B kinase subunit beta (Homo sapiens). Conditions: at 1 µM.
For assay [10], the target named is T4, Inhibitor of nuclear factor kappa-B kinase subunit epsilon (Homo sapiens) (UniProt Q14164).
T4 sequence (whole entry): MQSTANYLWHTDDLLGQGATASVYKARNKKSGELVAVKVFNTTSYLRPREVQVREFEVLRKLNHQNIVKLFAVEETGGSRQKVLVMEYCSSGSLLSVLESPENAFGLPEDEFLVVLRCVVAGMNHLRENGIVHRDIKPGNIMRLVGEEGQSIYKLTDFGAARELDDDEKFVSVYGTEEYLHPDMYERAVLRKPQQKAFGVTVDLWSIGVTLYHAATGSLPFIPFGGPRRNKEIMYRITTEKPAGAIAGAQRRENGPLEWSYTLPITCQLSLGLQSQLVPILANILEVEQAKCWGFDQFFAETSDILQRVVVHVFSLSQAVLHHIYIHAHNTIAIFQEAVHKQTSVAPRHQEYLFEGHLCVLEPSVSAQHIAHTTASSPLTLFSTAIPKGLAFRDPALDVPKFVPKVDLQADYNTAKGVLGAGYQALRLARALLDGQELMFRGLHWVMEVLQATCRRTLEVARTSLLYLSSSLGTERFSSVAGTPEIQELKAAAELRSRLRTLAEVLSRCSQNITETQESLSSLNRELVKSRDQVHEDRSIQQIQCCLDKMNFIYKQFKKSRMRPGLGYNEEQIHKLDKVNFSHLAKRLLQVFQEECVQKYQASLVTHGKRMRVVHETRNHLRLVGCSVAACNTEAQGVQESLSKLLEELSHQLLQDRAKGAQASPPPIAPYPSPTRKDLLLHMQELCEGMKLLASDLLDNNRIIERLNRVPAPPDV
Particulars: at 0.1 µM.

Assay [11] concerns the target T4, Inhibitor of nuclear factor kappa-B kinase subunit epsilon (Homo sapiens). Conditions: at 1 µM.
The target in assay [12] is T5, Serine/threonine-protein kinase Nek1 (Homo sapiens) (UniProt Q96PY6).
T5 sequence (whole entry): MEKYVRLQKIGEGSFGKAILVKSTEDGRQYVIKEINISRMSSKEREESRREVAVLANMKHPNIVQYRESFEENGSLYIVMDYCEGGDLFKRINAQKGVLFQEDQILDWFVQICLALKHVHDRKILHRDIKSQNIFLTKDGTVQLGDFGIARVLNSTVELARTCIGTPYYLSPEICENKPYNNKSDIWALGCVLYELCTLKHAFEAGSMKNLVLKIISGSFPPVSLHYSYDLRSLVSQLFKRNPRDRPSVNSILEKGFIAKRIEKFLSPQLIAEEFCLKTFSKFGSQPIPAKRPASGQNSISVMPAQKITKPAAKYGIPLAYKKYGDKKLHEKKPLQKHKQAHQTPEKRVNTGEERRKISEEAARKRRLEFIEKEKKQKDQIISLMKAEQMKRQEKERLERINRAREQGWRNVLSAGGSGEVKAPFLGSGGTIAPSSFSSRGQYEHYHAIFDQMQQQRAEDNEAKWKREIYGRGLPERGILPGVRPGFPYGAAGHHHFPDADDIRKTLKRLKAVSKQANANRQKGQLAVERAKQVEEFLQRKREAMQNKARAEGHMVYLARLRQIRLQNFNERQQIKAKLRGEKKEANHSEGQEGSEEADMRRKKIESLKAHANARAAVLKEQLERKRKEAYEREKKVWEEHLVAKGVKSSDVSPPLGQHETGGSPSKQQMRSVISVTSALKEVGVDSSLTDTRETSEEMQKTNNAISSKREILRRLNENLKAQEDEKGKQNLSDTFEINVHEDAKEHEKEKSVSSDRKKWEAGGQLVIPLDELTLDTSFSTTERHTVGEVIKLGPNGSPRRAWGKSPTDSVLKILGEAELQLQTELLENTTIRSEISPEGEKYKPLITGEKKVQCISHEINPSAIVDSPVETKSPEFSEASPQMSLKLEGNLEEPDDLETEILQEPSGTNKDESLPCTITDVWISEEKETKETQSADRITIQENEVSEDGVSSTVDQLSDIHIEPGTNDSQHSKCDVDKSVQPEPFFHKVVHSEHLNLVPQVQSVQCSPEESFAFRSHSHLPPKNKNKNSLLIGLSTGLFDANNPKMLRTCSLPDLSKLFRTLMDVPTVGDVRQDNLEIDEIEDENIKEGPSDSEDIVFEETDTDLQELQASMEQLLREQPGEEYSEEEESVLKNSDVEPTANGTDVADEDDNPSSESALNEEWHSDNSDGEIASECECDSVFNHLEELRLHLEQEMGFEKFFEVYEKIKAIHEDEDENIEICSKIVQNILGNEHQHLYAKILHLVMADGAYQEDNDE
Conditions: at 0.1 µM.

The target of assay [13] is T5, Serine/threonine-protein kinase Nek1 (Homo sapiens). Conditions: at 1 µM.
The target in assay [14] is T6, Serine/threonine-protein kinase Nek2 (Homo sapiens) (UniProt P51955).
T6 sequence (whole entry): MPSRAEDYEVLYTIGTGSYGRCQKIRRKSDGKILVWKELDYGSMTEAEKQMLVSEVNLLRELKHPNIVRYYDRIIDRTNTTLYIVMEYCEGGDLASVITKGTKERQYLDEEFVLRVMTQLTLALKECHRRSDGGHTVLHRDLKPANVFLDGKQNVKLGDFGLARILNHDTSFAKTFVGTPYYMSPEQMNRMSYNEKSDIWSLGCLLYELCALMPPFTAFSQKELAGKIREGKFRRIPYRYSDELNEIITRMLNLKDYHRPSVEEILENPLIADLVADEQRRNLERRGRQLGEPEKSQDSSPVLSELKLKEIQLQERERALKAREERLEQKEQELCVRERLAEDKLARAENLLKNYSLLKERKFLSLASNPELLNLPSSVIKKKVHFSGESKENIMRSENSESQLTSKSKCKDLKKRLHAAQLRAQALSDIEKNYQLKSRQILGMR
Conditions: at 0.1 µM.

Assay [15] deals with T6, Serine/threonine-protein kinase Nek2 (Homo sapiens). Particulars: at 1 µM.
Assay [16] deals with Serine/threonine-protein kinase Nek6 (Homo sapiens) (UniProt Q9HC98). Particulars: at 0.1 µM.
Sequence of Serine/threonine-protein kinase Nek6 (Homo sapiens) (Q9HC98 whole entry): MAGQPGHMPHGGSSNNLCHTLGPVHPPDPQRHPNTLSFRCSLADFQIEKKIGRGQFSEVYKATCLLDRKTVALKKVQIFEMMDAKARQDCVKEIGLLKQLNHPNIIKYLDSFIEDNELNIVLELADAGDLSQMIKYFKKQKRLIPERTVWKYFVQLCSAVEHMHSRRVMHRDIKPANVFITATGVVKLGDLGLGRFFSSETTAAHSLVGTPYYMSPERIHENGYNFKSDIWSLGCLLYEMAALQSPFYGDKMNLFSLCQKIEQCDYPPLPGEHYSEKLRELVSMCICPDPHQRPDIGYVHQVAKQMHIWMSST
Assay [17] shares this target. Conditions: at 1 µM.
The target in assay [18] is Serine/threonine-protein kinase Nek7 (Homo sapiens) (UniProt Q8TDX7). Particulars: at 0.1 µM.
Sequence of Serine/threonine-protein kinase Nek7 (Homo sapiens) (Q8TDX7 whole entry, looked up): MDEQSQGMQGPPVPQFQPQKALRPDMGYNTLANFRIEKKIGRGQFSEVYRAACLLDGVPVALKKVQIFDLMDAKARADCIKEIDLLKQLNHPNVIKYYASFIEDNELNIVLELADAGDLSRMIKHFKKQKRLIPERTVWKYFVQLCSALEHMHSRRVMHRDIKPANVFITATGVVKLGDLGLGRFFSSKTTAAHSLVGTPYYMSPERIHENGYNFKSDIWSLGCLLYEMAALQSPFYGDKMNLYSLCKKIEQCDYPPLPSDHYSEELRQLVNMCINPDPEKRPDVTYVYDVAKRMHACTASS
The target is the same in assay [19]. Conditions: at 1 µM.
The target of assay [20] is T7, Serine/threonine-protein kinase Nek9 (Homo sapiens) (UniProt Q8TD19).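 Also: reported value is the mean percent inhibition of NEK9.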
T7 sequence (whole entry): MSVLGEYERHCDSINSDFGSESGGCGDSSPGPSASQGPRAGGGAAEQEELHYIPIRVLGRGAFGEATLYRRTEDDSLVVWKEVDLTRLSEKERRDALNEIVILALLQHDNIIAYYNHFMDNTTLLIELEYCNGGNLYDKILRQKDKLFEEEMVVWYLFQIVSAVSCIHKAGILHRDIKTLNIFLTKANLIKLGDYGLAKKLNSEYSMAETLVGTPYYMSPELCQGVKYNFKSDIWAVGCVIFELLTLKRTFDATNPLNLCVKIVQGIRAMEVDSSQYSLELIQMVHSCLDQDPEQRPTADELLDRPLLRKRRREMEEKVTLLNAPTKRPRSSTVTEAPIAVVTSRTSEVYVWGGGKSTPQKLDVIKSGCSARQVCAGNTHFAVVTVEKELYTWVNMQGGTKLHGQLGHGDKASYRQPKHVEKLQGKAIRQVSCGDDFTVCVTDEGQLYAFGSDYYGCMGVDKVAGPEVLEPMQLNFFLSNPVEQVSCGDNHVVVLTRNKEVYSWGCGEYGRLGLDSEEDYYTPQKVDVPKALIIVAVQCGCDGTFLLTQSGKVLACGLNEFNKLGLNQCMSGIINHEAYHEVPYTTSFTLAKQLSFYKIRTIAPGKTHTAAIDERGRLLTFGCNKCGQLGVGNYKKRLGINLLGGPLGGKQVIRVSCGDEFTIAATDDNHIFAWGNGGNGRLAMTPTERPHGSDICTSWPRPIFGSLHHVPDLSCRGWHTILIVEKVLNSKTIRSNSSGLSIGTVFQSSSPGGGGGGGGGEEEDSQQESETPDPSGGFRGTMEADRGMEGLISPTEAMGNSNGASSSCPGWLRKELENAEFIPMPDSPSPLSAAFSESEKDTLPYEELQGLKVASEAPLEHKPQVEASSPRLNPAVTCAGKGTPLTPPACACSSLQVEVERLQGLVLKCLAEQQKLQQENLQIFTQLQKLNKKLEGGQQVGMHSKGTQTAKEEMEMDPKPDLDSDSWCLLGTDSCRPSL
Conditions: at 0.1 µM.

Sequence of Sphingosine kinase 1 (Homo sapiens) (Q9NYA1 whole entry): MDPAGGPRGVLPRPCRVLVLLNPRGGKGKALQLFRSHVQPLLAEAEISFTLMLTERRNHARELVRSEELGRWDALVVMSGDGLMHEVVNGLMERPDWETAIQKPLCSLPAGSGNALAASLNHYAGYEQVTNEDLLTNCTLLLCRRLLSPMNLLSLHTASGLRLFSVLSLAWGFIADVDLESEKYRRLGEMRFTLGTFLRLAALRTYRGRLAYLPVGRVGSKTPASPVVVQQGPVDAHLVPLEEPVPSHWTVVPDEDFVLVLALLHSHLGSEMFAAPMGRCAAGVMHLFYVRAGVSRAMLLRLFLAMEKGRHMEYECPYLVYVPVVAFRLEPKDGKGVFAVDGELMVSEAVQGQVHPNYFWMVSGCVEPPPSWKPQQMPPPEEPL

A word on the inhibition: it is the relative decrease from the control value, in per cent. For `COc1cccc(-n2ncc3c(N/N=C/c4ccncc4)ncnc32)c1`, the inhibition in assay [1] is -2.79%; in assay [2] it was -0.91%; in assay [3] it was -0.32%; in assay [4], 18.2%; in assay [5] it was 59.7%; in assay [6] it was 1.55%. The inhibition in assay [7] was found to be 1.71%; in assay [8], 4.82%; in [9] it was 4.07%; in assay [10], 5.23%; in assay [11], 9.13%; in assay [12], 3.6%. In addition, the inhibition in assay [13] was determined as 12.5%; in [14], 5.11%; in [15], 5.47%; in assay [16], 4.03%; in assay [17], 3.93%; in assay [18], 2.45%. Moreover, the inhibition in [19] was 3.46%; in assay [20], 7.16%.
